Results taken from PubChem BioAssay (EPA / NIEHS).
The source holds several records for some structures; these can differ, active in one and inactive in another. The source made the active and inactive calls. Rule for the calls: active = hit-call score of the fitted dose curve at least 0.9, where 1 is the maximum; inactive = score below 0.9.

experiment: ATG_Sox_CIS: Attagene CIS-FACTORIAL HepG2 Assay for human SRY-box transcription factor (SOX) (AID 2282960); conditions: HepG2 Attagene cis-factorial SOX reporter, mRNA; actives raise or lower the signal
Summary of the method: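 Endogenous factor activity in human liver HepG2 cells carrying transfected cis-regulated reporter units. RNA taken 24 h post-dose, reverse-transcribed, PCR-amplified and sized by capillary electrophoresis. Gain or loss of signal fitted relative to DMSO.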

| SMILES | outcome | AC50 |
| --- | --- | --- |
| CC(C#N)CCC#N (stereo not given) | inactive | – |
| CN(C)N=O | inactive | – |
| Cc1ccc(N)cc1Cl | inactive | – |
| Oc1cccc2cccnc12 | inactive | – |
| BrCCBr | inactive | – |
| O=C(O)C(F)(F)C(F)(F)C(F)(F)C(F)(F)C(F)(F)C(F)(F)C(F)(F)C(F)(F)C(F)(F)C(F)(F)F | inactive | 58.4 µM (active) |
| CC(C)(OO)c1ccccc1 | inactive | – |
| CC(C)(C)c1cc(O)ccc1O | – | 179 µM (active) |
| COP(=S)(OC)Oc1ccc(Sc2ccc(OP(=S)(OC)OC)cc2)cc1 | inactive | – |
| CC(C)c1cccc(C(C)C)c1O | inactive | – |
| O=[N+]([O-])c1ccc(O)c([N+](=O)[O-])c1 | inactive | – |
| COC(=O)c1sccc1S(=O)(=O)NC(=O)Nc1nc(C)nc(OC)n1 | inactive | – |
| CC1(C)CCC(Cc2ccc(Cl)cc2)C1(O)Cn1cncn1 (stereo not given) | inactive | – |
| COC[C@H](C)N(C(=O)CCl)c1c(C)csc1C | inactive | – |
| CCOC(=O)Nc1cccc(OC(=O)Nc2ccccc2)c1 | inactive | – |
| ClCc1ccccn1 | inactive | – |
| CCCCP(CCCC)CCCC | inactive | – |
| O=C(Cl)c1ccc(Cl)cc1 | inactive | – |
| CC1CN1P(=O)(N1CC1C)N1CC1C (stereo not given) | inactive | – |
| O=P(O)(O)CN(CP(=O)(O)O)CP(=O)(O)O | inactive | – |

| SMILES | outcome | AC50 |
| --- | --- | --- |
| ClCCBr | inactive | – |
| Oc1ccc(-c2ccccc2)cc1 | – | 145 µM (active) |
| CCOP(=O)(CN(CCO)CCO)OCC | inactive | – |
| CC(C)c1ccc(CO)cc1 | inactive | – |
| C[C@]12CCC(=O)C[C@@H]1CC[C@@H]1[C@@H]2CC[C@]2(C)[C@@H](O)CC[C@@H]12 | inactive | – |
| ClC1(Cl)C2(Cl)C3(Cl)C4(Cl)C(Cl)(Cl)C5(Cl)C3(Cl)C1(Cl)C5(Cl)C24Cl (stereo not given) | inactive | – |
| Nc1ccc(N=Nc2ccc(-c3ccc(N=Nc4c(S(=O)(=O)O)cc5cc(S(=O)(=O)O)c(N=Nc6ccccc6)c(O)c5c4N)cc3)cc2)c(N)c1 | inactive | – |
| Cc1ccccc1N | inactive | – |
| CC(=[OH+])/C=C(/C)[O-].CC(=[OH+])/C=C(/C)[O-].CC(=[OH+])/C=C(/C)[O-].[Fe] | inactive | – |
| Fc1ccc(C2(Cn3cncn3)OC2c2ccccc2Cl)cc1 (stereo not given) | inactive | – |
| O=[N+]([O-])c1c(Cl)c(Cl)cc(Cl)c1Cl | inactive | – |
| C=C(C)C(=O)[O][Sn]([CH2]CCC)([CH2]CCC)[CH2]CCC | inactive | – |
| Cc1cc(Cl)ccc1O[C@H](C)C(=O)O | inactive | – |
| CCC(C)c1cccc(C(C)CC)c1O (stereo not given) | inactive | – |
| O=c1[nH]c(=O)[nH]c(=O)[nH]1 | inactive | – |
| C1CCC(NC2CCCCC2)CC1 | inactive | – |
| Cc1cc(=O)[nH]o1 | inactive | – |
| O=C/C=C/c1ccccc1 | inactive | – |
| COP(=S)(OC)Oc1c(Cl)cc(C)cc1Cl | inactive | – |
